Source: PubChem (several laboratories)
Sampled rows, rich in hits. Any-hit rate of the full collection: about 27%.
CYP2C9 inh: blocks human cytochrome P450 2C9 | hit rate 20% among 96,000 | CYP2C9 Supersomes, luciferin-H conversion, luminescence | AID 777 | inhibition, % at 5 µM;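 active = blocking of liver enzyme CYP2C9 beyond about 50% at 5 µM, limit read from the data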
CYP2C19 inhib: human CYP2C19 inhibition | P33261 | CYP2C19 Supersomes, luciferin-H EGE luminescence, 30 min | inhibition, % at 5 µM | hit rate 21% among 96,000 | AID 778;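 active = CYP2C19 inhibition above a set limit at 5 µM in the primary screen, cut at about 50% in these data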;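 note: plate controls were negative control wells for no effect and 2.5 mM tranylcypromine positive control for full effect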
Cav3 T inh: inhibitors of human Cav3.2 T-type calcium channel; Cav3.2-expressing cells, Fluo-4 calcium fluorescence FDSS; active compounds read low; B-score at 10 µM; hit rate 4% among 100,000;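 active = single-dose well whose peak fluorescence ratio is a statistical outlier from its plate by either plate-standardised score or position-corrected B-score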
CYP2C19 activ: increases human CYP2C19 enzyme activity | P33261 | recombinant CYP2C19, luciferin-H EGE luminescence; active compounds read high; 0 = fully inhibited enzyme, 1 = untreated enzyme | activation factor at 5 µM | 96,000 tested, under 10 active | AID 1025;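 active = activation factor of at least 2 at 5 µM in the primary screen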;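 note: 0 = wells with 2.5 mM tranylcypromine and 1 = vehicle-only wells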
CYP2C9 act: CYP2C9 (human) activation. activation factor at 5 µM. recombinant CYP2C9, luciferin-H conversion, luminescence; active compounds read high; factor 1 = untreated enzyme, 0 = blocked. hit rate 1.4% among 96,000. AID 1024. P11712;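 active = activation factor of 2 or more for CYP2C9 at a 5 µM dose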;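 note: 0 = sulfaphenazole-blocked wells and 1 = vehicle-only wells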
* hit, by the source's call; . = no result given.

SMILES	CYP2C9 inh	CYP2C19 inhib	Cav3 T inh	CYP2C19 activ	CYP2C9 act
CCOC(=O)N1CCN(c2c(N3CCOCC3)c(=O)c2=O)CC1	7	-1	0.85	1	0.9
CSCC[C@H](NC(=O)CCNC(C)=O)c1nc2ccccc2[nH]1	-12	-2	-1.3	1	1.1
COc1cc(OC)cc(C(C(=O)NC2CCCCC2)N(C(=O)c2ccno2)c2ccccc2)c1 (stereo not given)	.	.	0.063	.	.
Cc1ccc(C)c(OCCCCn2ccnc2)c1	93*	98*	-0.15	0	0.1
CCCC(=O)O[C@H]1C[C@@H](C)N(C(=O)c2ccccc2)c2ccc(C)cc21	63*	58*	-8*	0.4	0.4
C=CCN(CC=C)c1cnn(-c2nc3ccccc3[nH]2)c(=O)c1Cl	54*	56*	0.81	0.4	0.5
Cc1ccc(-c2nnn(CC(=O)N3CCCc4ccccc43)n2)cc1	39	12	-4.7*	0.9	0.6
CC(C)CCNC(=O)C(c1ccco1)N(Cc1ccccc1)C(=O)c1snc(C(N)=O)c1N (stereo not given)	24	49	-1.6	0.5	0.8
Cc1cc2nc(C)n(CCCNC(=O)Nc3cccc4ccccc34)c2cc1C	57*	46	-0.69	0.5	0.4
C=CCONC(=O)c1cc(OCC(F)(F)F)ccc1OCC(F)(F)F	87*	29	-0.05	0.7	0.1
Cc1ccc(N(CN2CCCC2=O)C(=O)c2ccc(OC(C)C)cc2)cc1	13	34	0.011	0.7	0.9
C=CCn1c(=NC(=O)C2CCCCC2)sc2cc(NC(C)=O)ccc21	68*	15	0.54	0.8	0.3
CCN=c1scc(-c2ccc3c(c2)NC(=O)CO3)n1N=C1CCCC1	48	54*	-1.4	0.5	0.5
COc1ccc(-n2c(SCC(=O)NC3CCCCC3)nc3ccsc3c2=O)cc1	-7	-9	0.0032	1.1	1.1
CCn1c(CCCNC(=O)c2cccs2)nc2ccccc21	-59	76*	0.16	0.2	1.6
COc1cc2c(cc1OC)CN(c1ccc(-c3ccccc3OC)nn1)CC2	-140	62*	-2.2	0.4	2.4*
Cc1nc2cc(CO)ccc2n1C	-6	4	0.0034	1	1.1
CCOC(=O)N1CCN(C(=O)CN(Cc2ccccc2)S(=O)(=O)c2ccc(OC)c(Cl)c2)CC1	55*	89*	-0.06	0.1	0.5
CCOC(=O)c1sc(N)nc1C(C)(C)C	42	58*	-0.22	0.4	0.6
O=S(=O)(NC1CCCC1)c1ccc(Br)s1	61*	96*	0.025	0	0.4
COC(=O)C1=C(N)Oc2cc(C)n(CC3CCCO3)c(=O)c2C1c1ccc(Cl)cc1 (stereo not given)	57*	67*	-3.1*	0.3	0.4
COc1ccc(S(=O)(=O)n2nc(OC(=O)c3ccccc3)cc2N)cc1	-2	-13	0.48	1.1	1
CCOC(=O)C1CCC2(CC1)C(C#N)=C(N)Oc1n[nH]c(C)c12 (stereo not given)	.	.	0.55	.	.
COC(=O)CSc1nnc(CNC(=O)Cc2ccccc2)n1C	-13	-14	0.28	1.1	1.1
CNC(=O)c1cc2cc(OC)ccc2n1CCN(C)C	-4	63*	0.016	0.4	1
SMILES	CYP2C9 inh	CYP2C19 inhib	Cav3 T inh	CYP2C19 activ	CYP2C9 act
CCOC(=O)c1sc(=S)n(CC)c1N	72*	84*	0.48	0.2	0.3
Nc1ccccc1SCC(=O)N1CCc2ccccc21	33	76*	.	0.2	0.7
O=S1(=O)CCN2C(=N1)Sc1c2ccc2c1CCCC2	-20	70*	0.38	0.3	1.2
O=C(Nc1ccc(Cl)cc1)c1cc(S(=O)(=O)N2CCOCC2)cs1	35	8	-0.4	0.9	0.7
CCCCCn1c(=O)c(C(=O)OCC)c(O)c2ccccc21	4	-4	.	1	1
CCOC(=O)c1ccc(NC(=O)N2CCN(CCc3ccccc3)CC2)cc1	66*	43	-0.21	0.6	0.3
COCC(=O)N(CCc1ccc(OC)c(OC)c1)Cc1nc2ccccc2c(=O)[nH]1	4	58*	0.76	0.4	1
CCOC(=O)c1nnn(CC(=O)Nc2cccc(Cl)c2C)c1C(=O)OCC	67*	94*	-0.044	0.1	0.3
O=C(Cc1ccc(Cl)cc1)Nc1ccccc1N1CCOCC1	41	84*	0.0099	0.2	0.6
Cc1ccc(NC(=O)c2ccc(CNc3c(N4CCOCC4)c(=O)c3=O)cc2)cc1	18	6	.	0.9	0.8
COc1ccc(S(=O)(=O)N2CCN(C)CC2)cc1Br	-78	28	0.85	0.7	1.8
COc1ccc(-n2nnnc2-c2cnc3cc4c(cc3c2C)OCO4)cc1	46	31	-0.41	0.7	0.5
COc1cc(C(=O)NCCc2nc3ccccc3n2C)cc(OC)c1OC	.	.	0.59	.	.
CC(=O)Nc1cccc(Cn2cccn2)c1	9	10	0.096	0.9	0.9
O=C(NCCc1ccccc1)C1CCCN(C(=O)NC2CCCCC2)C1 (stereo not given)	4	-12	2.1	1.1	1
COc1ccc(Cn2cc3c(-c4ccc(F)cc4)nnc-3c3cc(OC)c(OC)cc32)cc1	42	4	-2.1	1	0.6
Cc1cc2c(cc(C(=O)OCC(=O)NCc3cccs3)n2C(C)C)o1	65*	50*	-3.5	0.5	0.4
CCOc1cc(/C=N/n2cnnc2)ccc1O	11	18	0.53	0.8	0.9
O=C(CCN1C(=O)c2ccccc2C1=O)Nc1ccccc1C(=O)N1CCOCC1	-42	-14	0.7	1.1	1.4
O=C(c1cnsn1)N1CCN(c2ccccc2)CC1	14	32	1.3	0.7	0.9
Cc1cc(C)n(C(=O)CNC(=O)Cc2ccccc2)n1	-59	17	2.2	0.8	1.6
O=S(=O)(NC1CCCCC1)c1cccc(-c2nnc(-c3ccccc3)o2)c1	84*	29	-1.2	0.7	0.2
O=C(O)C1CCCN1S(=O)(=O)c1ccc2ccccc2c1 (stereo not given)	.	.	0.53	.	.
COc1cccc2cc(C(=O)NCc3ccccn3)c(=O)oc12	.	.	0.34	.	.
COc1ccc(-c2noc(CCC(=O)NCc3cccnc3)n2)cc1	74*	50*	0.11	0.5	0.3
O=C(NCc1nc(-c2ccccc2)no1)c1cccs1	33	56*	0.43	0.4	0.7
C=C(C)CNC(=S)N/N=C(\C)c1ccc(-n2ccnc2)cc1	100*	100*	-0.073	0	0
Cc1sc(-c2ccncc2)nc1OC(=O)c1ccccc1	96*	99*	-0.042	0	0
CCOC(=O)c1cc2c(C(F)(F)F)cc(-c3cccnc3)nc2o1	17	12	-0.45	0.9	0.8
